Source: PubChem BioAssay (Tox21)
Records with an inconclusive call do not appear. Entries that show only a call come without a potency. The source made the active and inactive calls. The call rests on the fitted dose curve; in most records, active means well fitted cell-killing curve with a large enough effect in the repeat runs; inconclusive means weak or mixed curves, or effect the other way; inactive means flat fitted curve, though single readings scatter.

Assay: Human pregnane X receptor (PXR) small molecule agonists, qHTS cell viability counter screen (AID 1346977); further: nearly all actives have a fitted effect of over 50% in size
Settings: PXR-Luc HepG2 viability, CellTiter-Fluor, 24 h; series mostly up to 92.4 µM
Excerpt: U.S. Tox21 Program National Center for Advancing Translational Sciences [NCATS] NIH Chemical Genomics Center [NCGC] U.S. Environmental Protection Agency [EPA] National Institutes of Environmental Health Sciences [NIEHS] National Toxicology Program [NTP] U.S. Food and Drug Administration [FDA] Tox21 Assay Overview: The human pregnane X receptor (hPXR) regulates the expression of several drug metabolizing enzymes and induction of these proteins is a major mechanism for developing drug resistance in cancer. One such key enzyme catalyzing the drug metabolism is cytochrome P450 3A4 (CYP3A4). Changes in CYP3A4 expression affect drug metabolism, thereby reducing the therapeutic efficacy and altering toxicological response to a drug and which finally causes adverse drug interaction. To screen Tox21 libraries for compounds that activate hPXR-mediated CYP3A4 gene expression, PXR-Luc HepG2 cells were used. Also cytotoxicity of the compounds was tested in parallel by measuring the cell viability using CellTiter-Fluor assay system in the same wells.
Tox21 Assay Protocol Summary: PXR-Luc HepG2 cells were dispensed at 2,000 per well in 5uL of assay medium containing 5% charcoal-stripped FBS into white solid bottom 1536-well plates (Corning Life Sciences, Corning, NY) using a Multidrop Combi (Thermo Scientific, Waltham, MA) dispenser. The assay plates were incubated at 37 C and 5% CO2 for 5hr, and then 23nL of compounds dissolved in DMSO and positive control were transferred using a Pintool station (Wako, San Diego, CA). The assay plates were incubated at 37C and 5% CO2 for 24hr. For cytotoxicity read, after 23hr incubation at 37C, 1uL CellTiter-Fluor reagent (Promega Corporation, Madison, WI) was added to each well of the assay plates using Flying Reagent Dispenser (FRD, Aurora Discovery, San Diego, CA). After 1hr incubation at 37C and 5% CO2, the fluorescence signal was quantified using a ViewLux plate reader (PerkinElmer, Shelton, CT).
Potency means the concentration at half of the fitted maximal effect.

Compound | Potency
CCO[Si](C)(CCCOCC1CO1)OCC (stereo not given) | inactive
COc1cc(S(=O)(=O)Nc2ccccc2)c(OC)cc1N | inactive
Nc1c(Cl)cc(Cl)cc1[N+](=O)[O-] | inactive
N[C@@H](Cc1cc(I)c(O)c(I)c1)C(=O)O | inactive
C=CCOC(=O)COCCC(C)C | inactive
COc1ccc(/C=C/C(=O)c2ccc(OC)cc2OC)cc1 | inactive
CCN(Cc1cccc(S(=O)(=O)O)c1)c1ccc(C(=C2C=CC(=[N+](CC)Cc3cccc(S(=O)(=O)O)c3)C=C2)c2ccccc2S(=O)(=O)[O-])cc1 | 17.3 µM (active)
COC1CCC=CO1 (stereo not given) | inactive
Cc1cccc2sc(N)nc12 | inactive
CC1CCc2nccnc21 (stereo not given) | inactive
CS(=O)(=O)c1ccc([C@@H](C[C@H]2CCC(=O)C2)C(=O)Nc2cnccn2)cc1Cl | inactive
O=[N+]([O-])c1ccc2ncccc2c1 | inactive
Cc1ccc2c(c1[N+](=O)[O-])C(=O)c1ccccc1C2=O | 3.78 µM (active)
C[C@@H]1C[C@H]2[C@@H]3CCC4=CC(=O)C=C[C@]4(C)[C@@]3(F)[C@@H](O)C[C@]2(C)[C@@]1(O)C(=O)COP(=O)(O)O | inactive
COc1ccc(C2C(=O)c3ccccc3C2=O)cc1 | inactive
COC(=O)Nc1nc2ccc(C(=O)C3CC3)cc2[nH]1 | inactive
O=P(O)(O)Oc1ccccc1 | inactive
O=C(O)CO | inactive
Nc1ccc(F)cc1 | inactive
CC(C)C(=O)OCCOc1ccccc1 | inactive

Compound | Potency
CCCCC(CC)COS(=O)(=O)O (stereo not given) | inactive
O=C(O)c1cccc(C[C@@H]2COc3ccc(OCc4nc5cc(F)ccc5s4)cc3[C@@H]2O)c1 | inactive
CC(C)(C)NCC(O)COc1cccc2c1C[C@H](O)[C@H](O)C2 (stereo not given in full) | inactive
CCCC(=O)OC(=O)CCC | inactive
CC(C)c1ccc(C(=O)N=C(N)N)cc1S(C)(=O)=O | inactive
CC(=O)c1ccc[nH]1 | inactive
CC(C)C1CCC(C(=O)N[C@H](Cc2ccccc2)C(=O)O)CC1 (stereo not given in full) | inactive
CC(=O)Oc1cccc(O)c1 | inactive
CCOC(=O)c1ccc(NC(=O)CN2CCCCC2)cc1 | inactive
C=CC(=O)O | inactive
CC(O)Cn1cnc2c1c(=O)n(C)c(=O)n2C (stereo not given) | inactive
CC(C)OC(=O)c1ccccc1C(=O)OC(C)C | inactive
Oc1cccc2[nH]ccc12 | inactive
CC(=O)N[C@@H](Cc1ccc(O)cc1)C(=O)O | inactive
O=C(O)c1ccc(O)cc1O | inactive
CCCCCCC(O)CCCCCCCCCCC(=O)OC (stereo not given) | inactive
C1CCCCC1 | inactive
CCOC(=O)N1CCC(Nc2ccc(Cl)cc2N)CC1 | inactive
C/C(C=O)=C\c1ccccc1 | inactive
CCC(CO)(CO)[N+](=O)[O-] | inactive
